From PubChem BioAssay (EPA / NIEHS)
Values joined by “and” are separate entries in the source; they are usually repeats but may differ in a detail not shown here. Equal entries are not always repeated. Inconclusive results are not listed. Active and inactive are the calls of the source. How the source made its calls, unless noted: active means hit-call score of the fitted dose curve at least 0.9, where 1 is the maximum; inconclusive means response in the unintended direction; inactive means score below 0.9.

How the values were obtained:
[1] = TOX21_p53_BLA_p2_viability: Viability Assessment in the Tox21 HCT-116 p53 Agonism Beta-lactamase Assay, Phase 2 (AID 2283591);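 further: compound exposure lasted 16 h at 37 °C; actives lower the ATP signal meaning cytotoxicity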
Procedure, shortened: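 HCT-116 p53-bla cells (4000/well) rested 5 h at 37C, then received compounds in DMSO (217-fold dilution) for 16 h at 37C, 5% CO2. After the CCF4 read, CellTiter-Glo was added; ATP luminescence was read after 30 min at room temperature.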

[2] = molecular target: Cellular tumor antigen p53 (Homo sapiens) (UniProt P04637); assay: TOX21_p53_BLA_p2_ratio: Tox21 HCT-116 p53 Agonism Beta-lactamase Assay, Ratio, Phase 2 (AID 2283592)
Procedure, shortened: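 HCT-116 cells with p53-responsive beta-lactamase reporter, 4000 cells/well, preincubated 5 h, then compound in DMSO (217-fold dilution) for 16 h at 37C. CCF4-AM substrate 2 h at room temperature; 460/530 nm emission ratio fitted upward versus DMSO.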

[3] = TOX21_p53_BLA_p3_viability: Viability Assessment in the Tox21 HCT-116 p53 Agonism Beta-lactamase Assay, Phase 3 (AID 2283593);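 further: cells exposed to compound for 16 h before reading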
Procedure, shortened: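 HCT-116 cells (4000/well) rested 5 h at 37C, then got DMSO compounds by pin tool (217-fold dilution) for 16 h at 37C, 5% CO2. After the bla read, CellTiter-Glo was added and luminescence read at 30 min, room temperature.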

[4] = molecular target: Cellular tumor antigen p53 (Homo sapiens) (UniProt P04637); assay: TOX21_p53_BLA_p3_ratio: Tox21 HCT-116 p53 Agonism Beta-lactamase Assay, Ratio, Phase 3 (AID 2283596)
Procedure, shortened: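 HCT116 p53-bla cells (4000/well) given compound in DMSO (217-fold dilution) after 5 h, incubated 16 h at 37C. CCF4-AM substrate 2 h at room temperature; 460/530 nm emission ratio, gain fitted against DMSO.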

[5] = TOX21_p53_BLA_p4_viability: Viability Assessment in the Tox21 HCT-116 p53 Agonism Beta-lactamase Assay, Phase 4 (AID 2283597);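 further: hits lower the luminescence signal meaning cytotoxicity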
Procedure, shortened: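 HCT-116 p53-bla cells, 4000/well, dosed after 5 h attachment and incubated 16 h at 37 °C, 5% CO2. Viability from CellTiter-Glo ATP luminescence after 30 min at room temperature, taken after the beta-lactamase read; loss of signal indicates cytotoxicity.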

[6] = molecular target: Cellular tumor antigen p53 (Homo sapiens) (UniProt P04637); assay: TOX21_p53_BLA_p5_ratio: Tox21 HCT-116 p53 Agonism Beta-lactamase Assay, Ratio, Phase 5 (AID 2283599)
Procedure, shortened: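 HCT-116 cells carrying a p53-inducible beta-lactamase reporter were seeded at 4000 cells/well and dosed after 5 h with compound in DMSO (217-fold dilution). After 16 h at 37C, CCF4-AM substrate was added for 2 h, and the 460/530 nm emission ratio was scored as gain-of-signal versus DMSO.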

[7] = TOX21_p53_BLA_p5_viability: Viability Assessment in the Tox21 HCT-116 p53 Agonism Beta-lactamase Assay, Phase 5 (AID 2283600)
Procedure, shortened: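 HCT-116 p53 beta-lactamase reporter cells, 4000/well, were exposed to compound (pin transfer, 217-fold dilution) for 16 hours at 37C. Cellular ATP was read by CellTiter-Glo luminescence after 30 min at room temperature.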

[8] = molecular target: Cellular tumor antigen p53 (Homo sapiens) (UniProt P04637); assay: TOX21_p53_BLA_p4_ratio: Tox21 HCT-116 p53 Agonism Beta-lactamase Assay, Ratio, Phase 4 (AID 2283601)
Procedure, shortened: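 HCT116 cells carrying an inducible beta-lactamase reporter were plated at 4000 cells/well, rested 5 h, then exposed to compounds in DMSO (217-fold dilution) for 16 h at 37C. CCF4-AM substrate was loaded 2 h at room temperature; 460/530 nm emission ratio scored gain-of-signal versus DMSO.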

[9] = CCTE_Shafer_MEA_dev_firing_rate_mean: CCTE's Neural Network Formation Assay for Mean Firing Rate, Shafer Lab (AID 2284031; active means hit-call score of the fitted dose curve at least 0.9, where 1 is the maximum; inactive means score below 0.9;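 further: curve fitted for loss of firing so AC50 reflects decreased mean firing rate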)
Procedure, shortened: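 Primary rat cortical neurons on 48-well MEA plates, exposed from plating day 0 with dosing renewed on DIV 5 and 9. Mean well firing rate over active electrodes, recorded days 5, 7, 9, 12, summarised as trapezoidal AUC.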

[10] = CCTE_Shafer_MEA_dev_per_burst_spike_percent: CCTE's Neural Network Formation Assay for Percent of Spikes in a Burst, Shafer Lab (AID 2284032; active means hit-call score of the fitted dose curve at least 0.9, where 1 is the maximum; inactive means score below 0.9;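 further: fitted as a decrease in burst spike percentage below DMSO baseline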)
Procedure, shortened: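 Rat primary cortical neurons on 16-electrode MEA wells, dosed from plating day 0 for 12 days with renewal on DIV 5 and 9; spikes-in-bursts percentage averaged over bursting electrodes, collapsed as AUC across days 5, 7, 9, 12; loss direction versus DMSO.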

[11] = CCTE_Shafer_MEA_dev_active_electrodes_number: CCTE's Neural Network Formation Assay for Number of Active Electrodes, Shafer Lab (AID 2284040);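 further: potency for loss of active electrodes versus DMSO so lower counts are hits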
Procedure, shortened: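 Primary rat cortical neurons on 16-electrode MEA wells, exposed from day 0 through day 12 with compound renewed at DIV 5 and 9 feeds. Active electrodes (mean firing ≥5 spikes/min) counted at DIV 5, 7, 9, 12; trapezoidal AUC across days, loss-of-signal versus DMSO.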

[12] = CCTE_Shafer_MEA_dev_burst_rate: CCTE's Neural Network Formation Assay for Burst Rate, Shafer Lab (AID 2284042; active means hit-call score of the fitted dose curve at least 0.9, where 1 is the maximum; inactive means score below 0.9;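 further: potency for loss of burst rate below DMSO control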)
Procedure, shortened: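 Rat primary cortical cultures on PEI/laminin MEA; compound from plating, re-dosed at DIV 5, 9 media change. Single-electrode bursts/recording length, well mean of active electrodes; AUC over DIV 5–12 recordings; loss-of-signal vs DMSO.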

[13] = CCTE_Shafer_MEA_dev_bursting_electrodes_number: CCTE's Neural Network Formation Assay for Number of Bursting Electrodes, Shafer Lab (AID 2284043);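 further: potency is for loss of bursting electrodes relative to DMSO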
Procedure, shortened: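 Primary rat cortical neurons were cultured on PEI-coated 48-well MEA plates (16 electrodes/well) and exposed from plating through day 12, with compound renewed at feeds on DIV 5 and 9. Electrodes bursting ≥1 per 2 min were counted on DIV 5, 7, 9, 12; trapezoidal AUC taken.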

[14] = CCTE_Shafer_MEA_dev_per_burst_interspike_interval: CCTE's Neural Network Formation Assay for Burst Interspike Interval, Shafer Lab (AID 2284044; active means hit-call score of the fitted dose curve at least 0.9, where 1 is the maximum; inactive means score below 0.9;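 further: mean spike spacing inside bursts as AUC over recordings on days 5 7 9 12; potency for a decrease of within-burst interspike interval below DMSO level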)
Procedure, shortened: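 Primary rat cortical neurons on 48-well MEA plates, exposed from day 0 through day 12, treatment renewed at DIV 5 and 9. Within-burst interspike interval recorded days 5, 7, 9, 12, well-averaged, summarised as AUC; negative fit versus DMSO.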

[15] = CCTE_Shafer_MEA_dev_burst_duration_mean: CCTE's Neural Network Formation Assay for Mean Burst Duration, Shafer Lab (AID 2284045; active means hit-call score of the fitted dose curve at least 0.9, where 1 is the maximum; inactive means score below 0.9;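 further: curve fitted for loss meaning shorter burst duration than DMSO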)
Procedure, shortened: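 Primary rat cortical neurons on PEI-coated 16-electrode MEA wells, exposed from plating through day 12 with compound renewed at DIV 5 and 9; spontaneous activity recorded days 5, 7, 9, 12. Well-mean burst duration collapsed as trapezoidal AUC, fitted for loss versus DMSO.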

Measured: AC50

Chain of Cellular tumor antigen p53 (Homo sapiens) (P04637 whole entry, looked up): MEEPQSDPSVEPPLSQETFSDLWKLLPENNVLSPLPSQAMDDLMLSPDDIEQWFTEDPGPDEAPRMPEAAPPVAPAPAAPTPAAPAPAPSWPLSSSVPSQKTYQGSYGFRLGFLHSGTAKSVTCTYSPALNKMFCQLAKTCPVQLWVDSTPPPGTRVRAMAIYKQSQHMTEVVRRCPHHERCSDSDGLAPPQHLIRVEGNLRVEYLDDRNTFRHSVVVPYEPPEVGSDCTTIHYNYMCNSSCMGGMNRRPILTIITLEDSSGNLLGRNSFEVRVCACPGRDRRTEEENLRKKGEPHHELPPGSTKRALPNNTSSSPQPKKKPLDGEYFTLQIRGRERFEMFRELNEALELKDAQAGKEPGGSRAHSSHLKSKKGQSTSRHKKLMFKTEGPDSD

Cc1c(O)cccc1C(=O)N[C@@H](CSc1ccccc1)[C@H](O)CN1C[C@H]2CCCC[C@H]2C[C@H]1C(=O)NC(C)(C)C
active: [1] 36.3 µM and 18.7 µM | [2] 44.9 µM and 20.2 µM | [3] 21.6 µM and 21.1 µM | [4] 43.8 µM and 38.2 µM | [5] 27900 nM | [6] 66.8 µM and 35.3 µM | [7] 33.1 µM and 19.5 µM | [8] 46.8 µM and 23.1 µM | [9] 438 nM | [10] 1430 nM | [11] 953 nM | [12] 664 nM | [13] 819 nM | [14] 473 nM | [15] 311 nM
